The values below come from ChEMBL document CHEMBL2218924, “A broad activity screen in support of a chemogenomic map for kinase signalling research and drug discovery” (Biochem J, 2013).

As a reminder, the residual activity is the signal under treatment as a percentage of the control signal.

For test [1], the target named is Platelet-derived growth factor receptor alpha (Homo sapiens) (UniProt P16234). The following applies: at 1 µM.
Test [2] shares this target. The following applies: at 10 µM.
For test [3], the target named is Platelet-derived growth factor receptor beta (Homo sapiens) (UniProt P09619). The following applies: at 1 µM.
Test [4] shares this target. The note with it: at 10 µM.
Test [5] concerns the target T1, 3-phosphoinositide-dependent protein kinase 1 (Homo sapiens) (UniProt O15530).
T1 sequence (whole entry): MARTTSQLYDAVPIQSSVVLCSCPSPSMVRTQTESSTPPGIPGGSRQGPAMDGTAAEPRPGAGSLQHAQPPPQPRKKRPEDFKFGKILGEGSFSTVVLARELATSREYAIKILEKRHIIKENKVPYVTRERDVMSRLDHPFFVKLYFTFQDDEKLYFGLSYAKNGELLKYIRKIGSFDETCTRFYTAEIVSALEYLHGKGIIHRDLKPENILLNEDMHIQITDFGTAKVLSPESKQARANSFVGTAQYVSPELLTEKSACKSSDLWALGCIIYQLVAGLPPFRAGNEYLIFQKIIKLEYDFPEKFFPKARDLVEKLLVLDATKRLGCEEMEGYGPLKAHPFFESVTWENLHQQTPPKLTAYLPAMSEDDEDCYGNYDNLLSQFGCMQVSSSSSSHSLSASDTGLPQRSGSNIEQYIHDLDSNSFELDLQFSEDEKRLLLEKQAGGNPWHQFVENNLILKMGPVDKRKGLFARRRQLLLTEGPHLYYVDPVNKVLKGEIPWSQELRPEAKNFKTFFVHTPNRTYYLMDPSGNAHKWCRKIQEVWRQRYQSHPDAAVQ
The following applies: at 1 µM.

Test [6] addresses T1, 3-phosphoinositide-dependent protein kinase 1 (Homo sapiens). The note with it: at 10 µM.
Test [7] deals with cAMP-dependent protein kinase catalytic subunit alpha (Homo sapiens) (UniProt P17612). The following applies: at 1 µM.
Test [8] shares this target. The following applies: at 10 µM.
Test [9] deals with RAC-gamma serine/threonine-protein kinase (Homo sapiens) (UniProt Q9Y243). The following applies: at 1 µM.
For test [10] the target is unchanged. The following applies: at 10 µM.

Chain of Platelet-derived growth factor receptor beta (Homo sapiens) (P09619 whole entry): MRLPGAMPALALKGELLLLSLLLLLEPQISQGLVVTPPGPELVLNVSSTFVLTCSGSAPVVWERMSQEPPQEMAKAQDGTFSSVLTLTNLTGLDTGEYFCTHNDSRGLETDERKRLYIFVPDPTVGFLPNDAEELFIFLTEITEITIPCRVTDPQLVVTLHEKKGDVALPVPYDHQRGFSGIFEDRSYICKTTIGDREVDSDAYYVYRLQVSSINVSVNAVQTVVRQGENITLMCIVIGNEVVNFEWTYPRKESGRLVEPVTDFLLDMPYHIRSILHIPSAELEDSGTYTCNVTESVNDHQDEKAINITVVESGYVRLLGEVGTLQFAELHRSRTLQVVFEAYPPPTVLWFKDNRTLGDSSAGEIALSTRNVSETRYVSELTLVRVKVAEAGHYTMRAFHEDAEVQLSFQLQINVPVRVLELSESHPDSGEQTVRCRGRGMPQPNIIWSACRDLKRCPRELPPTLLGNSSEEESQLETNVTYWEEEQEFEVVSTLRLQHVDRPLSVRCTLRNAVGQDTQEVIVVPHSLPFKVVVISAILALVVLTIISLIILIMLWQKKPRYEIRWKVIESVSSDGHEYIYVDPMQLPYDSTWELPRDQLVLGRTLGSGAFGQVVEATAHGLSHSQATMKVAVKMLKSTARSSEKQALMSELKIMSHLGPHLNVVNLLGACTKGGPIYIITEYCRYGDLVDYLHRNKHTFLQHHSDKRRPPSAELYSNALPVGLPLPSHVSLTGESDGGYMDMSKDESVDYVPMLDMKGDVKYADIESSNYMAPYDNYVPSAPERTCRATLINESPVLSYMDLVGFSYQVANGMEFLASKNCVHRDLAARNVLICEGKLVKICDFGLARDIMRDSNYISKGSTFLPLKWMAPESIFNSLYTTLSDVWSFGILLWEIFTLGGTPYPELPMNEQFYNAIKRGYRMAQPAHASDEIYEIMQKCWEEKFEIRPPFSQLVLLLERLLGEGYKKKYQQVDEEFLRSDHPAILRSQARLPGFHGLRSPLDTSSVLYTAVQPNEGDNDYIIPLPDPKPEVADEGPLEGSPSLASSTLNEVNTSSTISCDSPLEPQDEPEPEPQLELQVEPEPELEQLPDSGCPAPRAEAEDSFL
Chain of RAC-gamma serine/threonine-protein kinase (Homo sapiens) (Q9Y243 whole entry): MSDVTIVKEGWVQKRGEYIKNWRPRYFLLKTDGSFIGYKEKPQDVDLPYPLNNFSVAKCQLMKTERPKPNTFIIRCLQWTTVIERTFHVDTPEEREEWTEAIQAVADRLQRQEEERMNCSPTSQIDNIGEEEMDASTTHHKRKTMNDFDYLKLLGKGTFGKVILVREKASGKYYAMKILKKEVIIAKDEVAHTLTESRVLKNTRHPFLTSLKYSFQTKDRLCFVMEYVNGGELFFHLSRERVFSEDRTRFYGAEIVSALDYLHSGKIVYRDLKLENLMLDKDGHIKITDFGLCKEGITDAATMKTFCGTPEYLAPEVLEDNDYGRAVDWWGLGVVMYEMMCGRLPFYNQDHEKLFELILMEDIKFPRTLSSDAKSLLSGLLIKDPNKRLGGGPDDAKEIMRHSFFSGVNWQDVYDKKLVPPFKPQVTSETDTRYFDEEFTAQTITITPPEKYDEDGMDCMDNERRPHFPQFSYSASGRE
Chain of Platelet-derived growth factor receptor alpha (Homo sapiens) (P16234 whole entry): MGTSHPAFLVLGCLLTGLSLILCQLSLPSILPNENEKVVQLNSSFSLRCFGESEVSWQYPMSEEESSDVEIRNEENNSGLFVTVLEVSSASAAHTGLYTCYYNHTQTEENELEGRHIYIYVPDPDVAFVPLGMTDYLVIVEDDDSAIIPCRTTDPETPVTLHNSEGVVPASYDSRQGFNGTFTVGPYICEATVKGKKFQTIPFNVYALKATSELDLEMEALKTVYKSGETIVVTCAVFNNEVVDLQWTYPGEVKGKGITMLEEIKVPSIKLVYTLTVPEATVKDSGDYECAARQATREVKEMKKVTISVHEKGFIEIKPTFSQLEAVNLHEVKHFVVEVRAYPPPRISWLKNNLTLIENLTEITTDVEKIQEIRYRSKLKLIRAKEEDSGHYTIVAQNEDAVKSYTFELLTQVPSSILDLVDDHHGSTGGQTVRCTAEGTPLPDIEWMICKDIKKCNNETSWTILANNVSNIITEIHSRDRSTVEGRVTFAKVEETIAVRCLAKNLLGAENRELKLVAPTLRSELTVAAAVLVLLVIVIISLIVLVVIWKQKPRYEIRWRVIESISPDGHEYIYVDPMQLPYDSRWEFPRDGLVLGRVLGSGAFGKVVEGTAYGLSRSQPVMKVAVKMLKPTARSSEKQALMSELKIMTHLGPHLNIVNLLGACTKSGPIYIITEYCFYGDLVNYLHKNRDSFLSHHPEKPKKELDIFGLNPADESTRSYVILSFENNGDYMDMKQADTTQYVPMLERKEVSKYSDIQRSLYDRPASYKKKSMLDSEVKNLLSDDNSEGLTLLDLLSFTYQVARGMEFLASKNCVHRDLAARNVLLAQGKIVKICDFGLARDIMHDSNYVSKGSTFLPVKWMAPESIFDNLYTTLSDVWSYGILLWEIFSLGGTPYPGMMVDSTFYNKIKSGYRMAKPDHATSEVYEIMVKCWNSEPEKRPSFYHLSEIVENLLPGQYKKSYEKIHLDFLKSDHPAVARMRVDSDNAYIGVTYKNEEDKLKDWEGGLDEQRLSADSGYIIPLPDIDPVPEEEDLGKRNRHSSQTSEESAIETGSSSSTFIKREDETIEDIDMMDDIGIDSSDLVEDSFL

`O=c1c2ccccc2[nH]c(=S)n1CCN1CCC(=C(c2ccc(F)cc2)c2ccc(F)cc2)CC1`: the residual activity in test [1] came to 105%; in [2], 97%; in test [3], 106%; in test [4], 85%; in [5] it was 116%; in test [6] it was 111%. Besides, the residual activity in test [7] turned out to be 92%; in test [8], 114%; in test [9] it was 93%; in [10], 40%.
On to `COc1cccc(-c2cc(=O)c3ccccc3o2)c1N`, for which the residual activity in test [1] came to 107%; in [2], 110%; in [3], 114%; in test [4], 108%; in test [5], 114%; in [6] it was 99%. The residual activity in test [7] was 96%; in [8] it was 95%; in [9] it was 100%; in test [10], 95%.
On to `COc1cc2ncnc(Nc3ccc(Oc4ccccc4)cc3)c2cc1OC`, for which the residual activity in test [1] was 79%; in test [2] it was 42%; in test [3], 102%; in test [4], 83%; in test [5], 109%; in [6], 120%. Further, the residual activity came out at 92% in [7], 134% in test [8], 92% in [9] and 106% in [10].
Turning to `CC(=O)O/N=C1\C(=C2\C(=O)Nc3cc(Br)ccc32)Nc2ccccc21`, the residual activity turned out to be 102% in test [1]; 79% in test [2]; 86% in test [3]; 52% in test [4]; 91% in test [5]; 67% in [6]. Further, the residual activity worked out at 86% in test [7], 93% in test [8], 98% in test [9] and 79% in test [10].
For `C[C@@H](N)[C@H]1CC[C@H](C(=O)Nc2ccncc2)CC1`, the residual activity is 99% in [1]; 102% in test [2]; 107% in [3]; 106% in test [4]; 95% in test [5]; 83% in [6]. Besides, the residual activity in test [7] was determined as 96%; in [8], 80%; in [9] it was 104%; in test [10], 93%.
As for `CCN(CC)CCCCN1c2ccccc2Oc2ccc(Cl)cc21`, the residual activity in [1] is 126%; in test [2], 104%; in test [3], 119%; in [4] it was 108%; in [5], 131%; in [6] it was 138%. The residual activity came to 95% in test [7], 147% in test [8], 126% in [9] and 113% in test [10].
Turning to `O=C1Nc2ccc(Br)cc2/C1=C\c1cc2c([nH]1)CCCC2`, the residual activity in test [1] came to 34%; in test [2] it was 23%; in test [3], 74%; in test [4] it was 51%; in [5] it was 109%; in test [6] it was 99%. Besides, the residual activity in test [7] was 108%; in test [8] it was 80%; in [9], 105%.
As for `CO[C@H]1C[C@@H]2CC[C@@H](C)[C@@](O)(O2)C(=O)C(=O)N2CCCC[C@H]2C(=O)O[C@H]([C@H](C)C[C@@H]2CC[C@@H](O)[C@H](OC)C2)CC(=O)[C@H](C)/C=C(\C)[C@@H](O)[C@@H](OC)C(=O)[C@H](C)C[C@H](C)/C=C/C=C/C=C/1C`, the residual activity amounted to 111% in [1]; 102% in test [2]; 116% in test [3]; 114% in [4]; 117% in [5]; 126% in [6]. Moreover, the residual activity in [7] amounted to 112%; in test [8], 141%; in test [9] it was 103%; in test [10], 98%.
Take `Oc1c2ccccc2c2c3c(cccc13)N=N2`: the residual activity in test [1] was found to be 108%; in [2], 86%; in test [3], 99%; in test [4] it was 96%; in [5], 72%; in [6], 19%. Further, the residual activity stood at 89% in test [7], 73% in test [8], 89% in [9] and 66% in test [10].
Take `O=Nc1c(-c2c(O)[nH]c3ccccc23)[nH]c2ccccc12`: the residual activity in test [1] worked out at 87%; in [2], 37%; in test [3], 84%; in test [4], 26%; in test [5] it was 53%; in test [6], 9%. Besides, the residual activity turned out to be 90% in test [7], 54% in test [8], 95% in test [9] and 64% in test [10].
On to `O=C(Nc1cccc(Nc2nccc(Nc3cccc(C(F)(F)F)c3)n2)c1)C1CC1`, for which the residual activity in test [1] came to 107%; in test [2], 88%; in test [3] it was 99%; in test [4] it was 70%; in test [5], 100%; in test [6], 93%. In addition, the residual activity in test [7] is 75%; in [8] it was 106%; in [9], 89%; in test [10], 67%.
As for `Cc1nc2cc3nc(-c4cccs4)cnc3cc2n1C`, the residual activity in [1] was 78%; in [2] it was 15%; in test [3] it was 97%; in [4], 46%; in test [5] it was 109%; in test [6], 109%. Also, the residual activity worked out at 104% in test [7], 106% in test [8], 112% in [9] and 102% in [10].
Regarding `CCC(=O)Nc1ccc2ncnc(Nc3cccc(Br)c3)c2c1`, the residual activity was found to be 117% in test [1]; 91% in test [2]; 96% in test [3]; 92% in test [4]; 111% in test [5]; 107% in [6]. In addition, the residual activity in [7] was 88%; in [8] it was 102%; in test [9], 102%; in test [10] it was 99%.
`O=C1NC(=O)c2c1c1c3ccccc3[nH]c1c1[nH]c3cc(Br)ccc3c21`: the residual activity in [1] came out at 101%; in [2], 95%; in test [3], 89%; in test [4], 76%; in [5] it was 75%; in [6], 29%. Further, the residual activity stood at 97% in test [7], 101% in test [8], 75% in test [9] and 77% in test [10].
In the case of `CC(C)n1cnc2/c(=N/c3cccc(Cl)c3)nc(NCCO)[nH]c21`, the residual activity came to 105% in [1]; 107% in test [2]; 108% in test [3]; 113% in [4]; 96% in test [5]; 81% in test [6]. For the same compound, the residual activity in test [7] was 96%; in [8] it was 89%; in [9], 95%; in [10], 76%.
As for `Ic1cccc(CSc2nnc(-c3ccncc3)o2)c1`, the residual activity in [1] stood at 104%; in test [2], 97%; in test [3], 99%; in test [4], 97%; in [5], 56%; in test [6], 44%. In addition, the residual activity is 99% in [7], 79% in test [8], 92% in test [9] and 74% in [10].
